# Reference: the supplement of paper PMC6555819
# Test system: VDR:RXRa (NR concentration 270 nM, RXRa partner concentration 90 nM)
# Assay: PBM binding z-score (relative to random genomic background probes); higher = stronger binding; sequences stand for … in GC…GCGATTGACAGCGTAGAATGAAGG
# Procedure: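 Protein-binding microarray (Agilent 4x180K custom design, double-stranded 60-nt probes: 5' GC cap, 34-nt variable region, 24-nt constant primer region; full probe sequence given). Purified or IVT nuclear receptor:RXRα heterodimers (3:1 NR:RXRα, mostly 270:90 nM) or homodimers were incubated for 1 h in PBS with 2% milk and no ligand, then detected with Alexa488 antibodies. Fluorescence from o1-orientation probes (~5 replicates averaged) was converted to z-scores against 500 random hg19 background probes. Variable regions are seed direct-repeat (DR0–DR5) sites, all their single-nucleotide variants and half-site ablations.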
row,Sequence,PBM binding z-score
1,ACTAGTTGGTCAGCTGGGGTCACACACAATTCGG,4.93
2,GATACAGGGTGAAGGCCAGAGTACGCGTATTGAT,-0.32
3,CCAGAAAGGTGAAAGGTAACTCAGTCTGGTACGC,1.81
4,TGGCCTAGGTCATGCGGGCCAGTATAGTGTCGGC,2.64
5,ATCGAAAGGTCGAGGAGGTGAGTATACACCGTTT,4.25
6,ATATGGAGGTTAGCTGGGGTCATTCAGACTAGGC,6.86
7,CAAACTAGGTCACGAAAGGTCAAAGTGGAATGAC,6.71
8,CCTCGGAGGACAGAAGGTCAGATCTGTCCGCTTT,0.977
9,TAGCCTAGGTCATTTGGCCAGTATAGTACGCATC,2.52
10,CCGAGTGGGTTACGAGGGGGCATTCAGTGCGAAT,5.13
11,CCGAGTAGGTTACGAGTGGGCATTCAGTGCGAAT,-0.217
12,ACTAGCAGGTCAAGGGTCACTCAAGATTAGTCCG,5.4
13,CGAACTAGGTCAGAACAGGACATTGAAGGATGAT,1.59
14,ATATGTAAGTTAGGGTCATTCAGAAAGTAGGGAA,4.5
15,ATATGTAGGTTAGGGTCATGCAGAAAGTAGGGAA,4.36
16,CCGACTGGGCCATTCAGAGGTCATTGATCATATG,3.7
17,CCTACTGGGCCACGAAAGGTAATTGATTCAGTGA,-0.34
18,CGAGCTAGGTCAAAGGACAGTGAAAGGCGACGTA,0.97
19,TCATATAGGTGAAAGGTGAAAGTCGGTGTGGTAA,2.12
20,CATAGTTGGTCAAGGTCACACACGCTATAGGTAC,4.32

row,Sequence,PBM binding z-score
1,TCGAGTAGGTTACGGGGGCATTCACGGATGAAGA,3.95
2,GATAAAGGGTCAGCTAGAGGCCAGAGTATGGAAA,3.73
3,GCTAGTGGGTCAGTAAAAGGTCACACACCGGTCG,4.9
4,CAAACTAGGTCAAGGTCAAAGTAGGTTTGTGCCA,5.54
5,CGAACTAGGTCAGAACAGGACAGTTAAGGATGAT,1.02
6,CAAACTAGGTCAAAGGTCAAAATCGAGCCAACCA,6.43
7,TCGAGTAGGTTACTGGGGCATTCAGGGATGAAGA,0.313
8,CCTAGTTGGGCAGGAGGTCACACACCGGATATGA,3.09
9,TCTCGGAGGACACGAAAGGTGAGAGCTCGACATC,0.263
10,ATATGTCGGTTAGGGTCATTCAGAAAGTAGGGAA,4.56
11,TAGCCTAGGTCAGATCGGGCGAGTATACGCTATA,0.506
12,CGACCTAGGTCACCAGGACAGTGAAGAGGTTGGA,2.68
13,CGAACTAGGTCAAAGGACAGTGCAAGGCGACGTA,1.68
14,TCGAGTAGGTTACGGGGGCAATCAGGGATGAAGA,3.22
15,AGATTGAGGTTACCAAAGATCAGGGAAACGCTTG,1.39
16,CGAACTAGGTCACCAGGACAGAGAAGAGGTTGGA,2.04
17,TATACAGGATCAAAGGCCAGAGTACGAATGTCGA,0.61
18,TAGCCTAGGTCATTGGACCAGTATAGTACGCATC,2.08
19,CCTTACGGGTCAGTGACAGGTTATAGCATTTGGA,2.49
20,CTATGTAGGTTAAGGGGGTCGTTCAGTTTGAAAG,6.43
